The results in this text go back to PubChem BioAssay.

Molecules are shown by their SMILES. Active and inactive are the calls of the source.

Assay [1] addresses Albumin (Bos taurus) (UniProt P02769). The assay can be described thus: compounds binding labelled BSA control protein – biochemical, small-molecule microarray, Alexa647 label, 635/667 nm fluorescence, artefact control for SMM control protein annotation, profiling panel (AID 1118).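 Also: score merges 667 nm emission intensity and signal-to-noise per printed compound spot.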 Conditions: BSA-A647 binding, fluorescence 635 nm, higher = more signal.
Assay [2] in a line: probe aXIP binding to arrayed compounds – biochemical, NeuroSMM set, 635/667 nm fluorescence, primary screen (AID 1119).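 Also: probe is the protein aXip251-270 applied at 1 µg/mL to compound-printed slides; binding of probe to printed compounds measured as 667 nm fluorescence plus signal to noise.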 The note with it: small-molecule microarray, higher = more signal, called active from +8 up or from −8 down.
Assay [3] is described as follows: probe aNOTCH3 binding on compound microarray – biochemical, small-molecule microarray, 635/667 nm fluorescence, primary screen (AID 1120).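 Also: probe is a biotin-tagged antibody raised against NOTCH3 rather than NOTCH3 protein; score merges spot fluorescence near 667 nm with spot signal to noise.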 Conditions: higher = more signal.
Assay [4] in a line: probe aNOTCH2 binding on compound microarray – biochemical, small-molecule microarray, 635/667 nm fluorescence, primary screen (AID 1121).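 Also: score merges feature fluorescence read at 667 nm with its signal to noise.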 Conditions: higher = more signal.
Assay [5] addresses Carbonic anhydrase 2 (Homo sapiens) (UniProt P00918). The assay can be described thus: compounds binding carbonic anhydrase 2 – biochemical, small-molecule microarray, Alexa647-labelled CAII, profiling panel (AID 1122). Conditions: CAII-A647 binding fluorescence, higher = more signal.
Assay [6] is described as follows: COS7 lysate on small-molecule microarray, probe aHis, 635 nm (AID 1123).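 Also: z-score combines 667nm fluorescence intensity with signal-to-noise per printed compound spot.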 Conditions: COS7 cell lysate, fluorescence, higher = more signal.
Assay [7] can be described thus: probe aLAP1 signal on lysate-treated microarray – cell lysate, small-molecule microarray, COS7 lysate, primary screen (AID 1124).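 Also: lysate comes from COS7 cells expressing LAP1 and is applied at 0.3 µg/mL; score merges spot fluorescence near 667 nm with signal-to-noise over triplicate slides.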 The note with it: probe aLAP1, fluorescence, higher = more signal.
Assay [8] relates to Sam68 (KHDRBS1). Description: compounds binding KHDRBS1 protein – biochemical, small-molecule microarray, 635 nm fluorescence, primary screen (AID 1125).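 Also: score merges 667 nm channel intensity with signal to noise over triplicate slides.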 The note with it: higher = more signal.
In assay [9] the test system is Chordin-like protein 2 (CHRDL2). The assay can be described thus: compounds binding chordin-like 2 – biochemical, small-molecule microarray, 635 nm fluorescence, primary screen (AID 1126).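 Also: printed compound slides probed with Chrdl2 protein at 4 µg/mL for 1 h at 4 C; score merges 667 nm emission intensity with signal to noise over three replicate slides.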 Conditions: fluorescence 635 nm, higher = more signal.
The target in assay [10] is Concanavalin-A (Canavalia ensiformis) (UniProt P02866). The assay can be described thus: compounds binding concanavalin A lectin – biochemical, small-molecule microarray, Alexa647 label, 635 nm, artefact control for SMM control protein annotation, primary screen (AID 1127).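 Also: z combines 667 nm emission intensity with signal-to-noise across three replicate slides.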 The note with it: ConA-A647 binding fluorescence, higher = more signal.
Concanavalin-A (Canavalia ensiformis), sequence (P02866 whole entry, looked up): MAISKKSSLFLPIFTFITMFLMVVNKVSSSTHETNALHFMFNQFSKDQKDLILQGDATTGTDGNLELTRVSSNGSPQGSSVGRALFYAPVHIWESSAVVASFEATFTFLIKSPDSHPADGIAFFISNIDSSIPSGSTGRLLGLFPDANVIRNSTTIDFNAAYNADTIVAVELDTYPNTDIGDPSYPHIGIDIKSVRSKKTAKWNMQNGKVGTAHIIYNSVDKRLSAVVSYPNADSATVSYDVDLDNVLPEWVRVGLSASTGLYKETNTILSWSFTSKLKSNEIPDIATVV

Albumin (Bos taurus), sequence (P02769 whole entry, looked up): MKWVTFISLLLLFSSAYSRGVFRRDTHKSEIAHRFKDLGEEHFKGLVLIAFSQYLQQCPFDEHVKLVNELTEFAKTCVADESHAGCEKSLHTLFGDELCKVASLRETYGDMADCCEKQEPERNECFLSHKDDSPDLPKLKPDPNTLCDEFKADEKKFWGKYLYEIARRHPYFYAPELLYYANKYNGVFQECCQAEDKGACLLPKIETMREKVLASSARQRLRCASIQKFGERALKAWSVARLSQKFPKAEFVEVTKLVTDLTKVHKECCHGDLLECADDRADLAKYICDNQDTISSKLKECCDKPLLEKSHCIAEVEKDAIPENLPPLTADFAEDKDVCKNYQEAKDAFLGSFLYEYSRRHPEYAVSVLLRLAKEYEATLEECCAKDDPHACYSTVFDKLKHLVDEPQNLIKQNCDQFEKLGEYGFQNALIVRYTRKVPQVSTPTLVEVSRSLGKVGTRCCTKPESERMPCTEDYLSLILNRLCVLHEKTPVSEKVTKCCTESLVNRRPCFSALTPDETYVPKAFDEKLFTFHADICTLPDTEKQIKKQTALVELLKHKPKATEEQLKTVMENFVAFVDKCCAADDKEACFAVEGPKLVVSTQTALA

As to `CC1(C)OB(/C=C\CC(OC(=O)c2ccncc2)c2ccccc2)OC1(C)C` (stereo not given), the composite z-score in assay [1] was 0.152; in assay [3] it was -0.0345; in [4] it was -0.0464; in assay [5], 0.918; in [6] it was 0.677; in [7], 0.953. For the same compound, the values for the composite z-score in [8], in [9] and in assay [10] were 0.426, 0.381 and -0.305, respectively. Further, in assay [2], the composite Z-score is 0.142 (inactive).

Consider `C[C@@]1([C@@H](NS(=O)(=O)c2cccc3cccnc23)c2ccc(-c3ccccc3)cc2)C[C@H]1C1CCCCC1`, for which the composite z-score in [1] was 0.533; in assay [3] it was 0.314; in assay [4] it was 0.131; in assay [5], 0.549; in assay [6] it was 2.06; in [7], 0.165. Besides, the composite z-score in [8] was 0.292; in [9], -0.214; in assay [10], 0.391. The composite Z-score in assay [2] is -0.343 (inactive).

Take `C=CCOC(=O)[C@H]1[C@@H]2C(=O)O[C@@H](c3ccccc3)[C@@H](c3ccccc3)N2[C@@H](c2ccc(OCCOC(=O)[C@@H]3C[C@@H]4C(=O)N[C@@H](Cc5ccccc5)C(=O)N4[C@@H]3c3ccc(O)cc3)cc2)[C@]12C(=O)Nc1ccc(I)cc12`: the composite z-score in [1] was -0.257; in [3], 0.698; in [4], -0.092; in assay [5] it was 0.218; in assay [6], 1.33; in assay [7], -0.052. For the same compound, the composite z-score in assay [8] came out at 1.16; in assay [9], 0.915; in assay [10], 0.92. Also, in [2], the composite Z-score was 0.661 (inactive).

With `COC(=O)[C@@]1(Cc2ccccc2)[C@H]2c3cc(C(=O)N(C)C)n(Cc4ccc(Cl)c(C(F)(F)F)c4)c3C[C@H]2CN1C(=O)c1ccccc1`, the composite z-score was found to be 0.811 in assay [1]; 0.745 in assay [3]; 0.445 in [4]; 0.668 in assay [5]; 1.9 in [6]; 0.402 in assay [7]. For the same compound, the figures for the composite z-score in [8], in [9] and in [10] were 1.2, -0.123 and 0.95, respectively. Further, the composite Z-score in assay [2] is -0.215 (inactive).

Take `O=C(NCCN1CCOCC1)[C@@H]1c2ccccc2C(=O)N(CC23CC4CC(CC(C4)C2)C3)[C@H]1c1ccc(CO)cc1`: the composite z-score in assay [1] worked out at 0.974; in assay [3], 0.216; in assay [4] it was 0.0129; in assay [5] it was 0.642; in assay [6], 2.17; in assay [7], 0.522. Besides, the composite z-score in [8] was found to be 1.3; in [9] it was 0.0884; in assay [10], 1.14. Further, in [2], the composite Z-score was 0.864 (inactive).

For the compound `CN(C)CCCCNC(=O)[C@H]1C[C@H]2C(=O)N[C@@H](CCCCN(C)C)C(=O)N2[C@H]1c1ccc(O)cc1`, the composite z-score in assay [1] was -0.155; in [3] it was -0.0918; in assay [4], -0.0262; in assay [5] it was 0.518; in assay [6], -0.28; in assay [7] it was 0.224. Moreover, the composite z-score is -0.093 in assay [8], 1.15 in assay [9] and 0.224 in assay [10]. In addition, the composite Z-score in [2] was 0.151 (inactive).

For `C=CCOC(=O)[C@H]1[C@@H]2C(=O)O[C@@H](c3ccccc3)[C@@H](c3ccccc3)N2[C@@H](c2ccc(OCCOC(=O)[C@H]3C[C@H]4C(=O)NCC(=O)N4[C@H]3c3cccc(OCCO)c3)cc2)[C@]12C(=O)Nc1ccc(I)cc12`, the composite z-score is -0.0037 in assay [1]; 0.138 in assay [3]; -0.125 in assay [4]; 0.567 in assay [5]; 2.2 in assay [6]; 0.692 in [7]. Moreover, the composite z-score in assay [8] was 1.29; in assay [9], 0.866; in assay [10], 1.14. Moreover, in [2], the composite Z-score is 0.642 (inactive).

For `C=CCNC(=O)[C@@H]1[C@H]2C(=O)O[C@H](c3ccccc3)[C@H](c3ccccc3)N2[C@H](c2ccc(OCCO)cc2)[C@@]12C(=O)N(C(=O)OCCOC)c1ccccc12`, the composite z-score in [1] was 0.258; in assay [3], -0.0362; in [4] it was -0.0432; in assay [5], 0.589; in assay [6] it was 2.37; in assay [7], 0.67. In addition, the values for the composite z-score in assay [8], in [9] and in [10] were 1.29, 0.389 and 1.03, respectively. Moreover, the composite Z-score in assay [2] was 1.01 (inactive).

Take `CC(C)c1ccc(NN2C(C(O)c3ccccc3)C=CC3C(=O)N(c4ccccc4)C(=O)C32)cc1` (stereo not given): the composite z-score is 0.834 in assay [1]; 0.216 in [3]; -0.0194 in assay [4]; 0.574 in assay [5]; 1.79 in assay [6]; -0.191 in assay [7]. Further, the composite z-score in assay [8] was 1.32; in [9], -0.747; in assay [10] it was 1.12. The composite Z-score in assay [2] is -0.175 (inactive).

In the case of `CCOC(=O)C[C@H]1[C@H](OC(=O)c2ccc(-c3ccccc3)cc2)[C@@H](NC(=O)c2ccc(-c3ccccc3)cc2)c2cc(OCCCO)ccc2N1C(=O)c1ccccc1`, the composite z-score in [1] is 0.771; in assay [3], 0.0916; in assay [4], -0.129; in assay [5] it was 0.277; in assay [6], 0.895; in [7], 0.331. In addition, the figures for the composite z-score in assay [8], in assay [9] and in assay [10] were 1.32, -0.0105 and 1.06, respectively. The composite Z-score in assay [2] was 0.884 (inactive).

Turning to `COc1c(C)cc(-c2nc(-c3ccccc3)c3c(c2C)CO[Si]3(C(C)C)C(C)C)cc1C`, the composite z-score in assay [1] is -0.116; in assay [3], 0.178; in assay [4] it was -0.0048; in [5], -0.0127; in assay [6], 0.275; in assay [7] it was -0.314. The composite z-score in [8] was 0.214; in assay [9], 0.264; in assay [10], -0.53. In addition, the composite Z-score in assay [2] is 0.257 (inactive).

As to `CS(=O)(=O)CCOC(=O)C1=CC(CCCO)=CC(C2CC2)N(Cc2sc3ccccc3c2Cl)C=C1C(=O)OCCS(C)(=O)=O` (stereo not given), the composite z-score in assay [1] was found to be 1.01; in [3], 0.398; in assay [4], 0.0706; in assay [5], 0.666; in assay [6] it was 2.34; in assay [7] it was 0.549. The composite z-score was 1.07 in [8], -0.225 in assay [9] and 0.648 in assay [10]. In assay [2], the composite Z-score is -0.0349 (inactive).

Take `CC[C@@H](O[Si](C#C[Si](C(C)C)(C(C)C)C(C)C)(C(C)C)C(C)C)c1cn([C@H](CO)Cc2ccccc2)nn1`: the composite z-score in [1] is 0.239; in assay [3], -0.0077; in [4] it was -0.0995; in [5], 0.409; in assay [6], 0.398; in assay [7], 0.0485. Moreover, the results for the composite z-score in assay [8], in assay [9] and in [10] were 1.09, 0.414 and 0.346, respectively. The composite Z-score in assay [2] was 0.133 (inactive).

Take `C#CCN(C(=O)OC(C)(C)C)[C@H](CO)c1ccccc1`: the composite z-score is 0.632 in assay [1]; -0.0043 in assay [3]; -0.146 in assay [4]; 0.0604 in [5]; 0.125 in [6]; 0.183 in [7]. Besides, the composite z-score was 0.689 in assay [8], 0.105 in assay [9] and 0.0388 in assay [10]. Besides, the composite Z-score in assay [2] is 0.32 (inactive).
